Reference: PubChem BioAssay (NCATS)
Inconclusive results are not listed. Active and inactive are the calls of the source. The call rests on the fitted dose curve; in most records, active means well fitted inhibition curve with a large enough effect; inconclusive means small, poorly fitted or top-dose-only effect; inactive means flat fitted curve, though single readings scatter.

How the values were obtained:
CRL-7250 = normal cell line; test: Cytotoxic Profiling of Annotated Libraries Using Quantitative High-Throughput Screening (AID 1296008); conditions: Five cell lines viability, CellTiter-Glo ATP luminescence, 48-72 h; max response: hits give low values; on max response: on the % scale 0 is the no-effect control and ±100 the full control effect
Method in brief: (§1)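 Cytotoxicity was measured as CellTiter-Glo ATP luminescence, read after 10 min at room temperature. Compound treatment of the cells lasted 48 or 72 hr at 37 degrees Celsius in a qHTS format.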

HaCat [1] = test: as above; conditions: Five cell lines viability, CellTiter-Glo ATP luminescence, 48-72 h; max response: hits give low values
Method in brief: as §1

KB-3-1 = test: as above; conditions: Five cell lines viability, CellTiter-Glo ATP luminescence, 48-72 h; max response: hits give low values
Method in brief: as §1

NIH3T3 = test: as above; conditions: Five cell lines viability, CellTiter-Glo ATP luminescence, 48-72 h; max response: hits give low values
Method in brief: as §1

HACAT [2] = test: qHTS assay to identify novel small-molecules to repurpose for Merkel cell carcinoma treatment (AID 1296009); conditions: MCC and control cell lines, CellTiter-Glo viability, 72 h; at 44.8 µM (top of the series) unless noted
Method in brief: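 72 hr, 37 degree celsius; NPC 8-pt / MIPE 11-pt dose response; compound pinned in DMSO; CellTiter-Glo, 10 min RT, luminescence; normalized to no-cell and DMSO controls.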

Measured: max response
Further: nearly all actives have a fitted effect of over 60% in size.

C=C1CC2OC(=O)C(=C)C2C(O)/C=C(\C)CCC1O (stereo not given)
inactive: CRL-7250 -0.668% | HaCat [1] | KB-3-1 5.02% | NIH3T3 -10.3% | HACAT [2]

CC(C)(F)CC(NC(c1ccc(-c2ccc(S(C)(=O)=O)cc2)cc1)C(F)(F)F)C(=O)NC1(C#N)CC1 (stereo not given)
inactive: CRL-7250 -1.34% | HaCat [1] | KB-3-1 | NIH3T3 | HACAT [2]

Fc1ccc(CN2CCC(Nc3ccc(C(F)(F)F)nn3)CC2)cc1F
inactive: CRL-7250 -3.28% | HaCat [1] | KB-3-1 -12.1% | NIH3T3 -5.8% | HACAT [2]

COc1cc(C2OC(c3ccc(OC)c(OC)c3)C(C)C2C)ccc1O (stereo not given)
inactive: CRL-7250 -1.49% | HaCat [1] | KB-3-1 -5.2% | NIH3T3 -6.22% | HACAT [2]

CCOC(=O)N1CCC(N2CCC[C@@H](NC(=O)c3ccccc3C)C2)CC1
inactive: CRL-7250 -6.33% | HaCat [1] | KB-3-1 8.62% | NIH3T3 | HACAT [2]

C=C1CC[C@@H]2[C@](C)(CO)[C@H](O)CC[C@@]2(C)[C@@H]1CC(O)C1=CCOC1=O (stereo not given in full)
inactive: CRL-7250 -6.08% | HaCat [1] | KB-3-1 | NIH3T3 | HACAT [2]

COc1cc2nc(N3CCN(C(=O)COc4c(OC)cccc4C(C)C)CC3)nc(N)c2cc1OC
inactive: CRL-7250 1.78% | HaCat [1] | KB-3-1 8.96% | NIH3T3 | HACAT [2]

CCC/C=C/C(=O)O[C@H]1CC(C)(C)CC2[C@@]13[C@H](O)C[C@]1(C)[C@@]2(CCC2[C@@]4(C)CC[C@H](O[C@@H]5O[C@H](C(=O)O)[C@@H](O)[C@H](O[C@@H]6O[C@H](CO)[C@H](O)[C@H](O)[C@H]6O[C@@H]6O[C@@H](C)[C@H](O)[C@@H](O)[C@H]6O[C@@H]6OC[C@](O)(CO)[C@H]6O)[C@H]5O[C@@H]5O[C@H](CO)[C@H](O)[C@H](O)[C@H]5O)C(C)(C)C4CC[C@]21C)O[C@H]3O (stereo not given in full)
inactive: CRL-7250 | HaCat [1] | KB-3-1 | NIH3T3 3.59% | HACAT [2] inactive [at 9.27 µM]

CCCCC1CCC(c2nc(-c3ccncc3)no2)CC1 (stereo not given)
inactive: CRL-7250 -23.2% | HaCat [1] | KB-3-1 -26.8% | NIH3T3 -3.82% | HACAT [2]

C=C1CC[C@H]2C(=C)CC[C@H]3C(=C)C(=O)O[C@@H]3[C@@H]12
inactive: CRL-7250 -11.6% | HaCat [1] | KB-3-1 -8.05% | NIH3T3 -3.18% | HACAT [2]

O=C(Nc1ccn(Cc2ccc(O)cc2C(F)(F)F)n1)c1c(F)cccc1F
inactive: CRL-7250 -7.76% | HaCat [1] | KB-3-1 -23.9% | NIH3T3 | HACAT [2]

CCC(C)C1NC(=O)C(Cc2ccccc2)NC(=O)C(CCCCCC(=O)C(O)CO)NC(=O)C2CCCCN2C1=O (stereo not given)
inactive: CRL-7250 -4.29% | HaCat [1] | KB-3-1 | NIH3T3 | HACAT [2] inactive [at 17.4 µM]

CC#CCn1c(N2CCCC(N)C2)nc2c1c(=O)n(Cc1nc(C)c3ccccc3n1)c(=O)n2C (stereo not given)
inactive: CRL-7250 0.556% | HaCat [1] | KB-3-1 | NIH3T3 | HACAT [2]

CC1=C(C(=O)Nc2cc(Cl)ccc2Cl)C(c2ccco2)C2=C(CCCC2=O)N1 (stereo not given)
inactive: CRL-7250 -1.05% | HaCat [1] | KB-3-1 7.23% | NIH3T3 -25.9% | HACAT [2]

CNCCC(c1cccs1)c1ccc(O)c2ccccc12 (stereo not given)
inactive: CRL-7250 3.5% | HaCat [1] | KB-3-1 6.48% | NIH3T3 | HACAT [2]

CCNC1(C(N)=O)CN(c2nc(C)nc3c(-c4ccc(Cl)cc4)c(-c4ccccc4Cl)nn23)C1
inactive: CRL-7250 -17.8% | HaCat [1] | KB-3-1 -14.3% | NIH3T3 -3.55% | HACAT [2]

CC1(C)C2CCC(CO[C@@H]3O[C@H](CO[C@@H]4OC[C@](O)(CO)[C@H]4O)[C@@H](O)[C@H](O)[C@H]3O)C1C2 (stereo not given in full)
inactive: CRL-7250 1.81% | HaCat [1] | KB-3-1 | NIH3T3 | HACAT [2] inactive [at 17.4 µM]

CCCn1cc2c(nc(NC(=O)Nc3ccc(OC)cc3)n3nc(-c4ccco4)nc23)n1
inactive: CRL-7250 4.71% | HaCat [1] | KB-3-1 9% | NIH3T3 | HACAT [2]

O=C(NC[C@H]1CN(c2ccc(N3CCOCC3=O)cc2)C(=O)O1)c1ccc(Cl)s1
inactive: CRL-7250 0.206% | HaCat [1] | KB-3-1 -11.5% | NIH3T3 -0.938% | HACAT [2]

O=C(NCC1CCN(Cc2cccc(Cl)c2)CC1)[C@@H]1CCCN(c2ncnc3c2nc2n3CCCC2)C1
inactive: CRL-7250 4.3% | HaCat [1] | KB-3-1 -6.02% | NIH3T3 | HACAT [2]

C/C=C/C1=CC2=C(CO1)C(=O)C(C)(OC(=O)c1c(C)cc(O)cc1OC)C(O)C2 (stereo not given)
inactive: CRL-7250 3.73% | HaCat [1] | KB-3-1 2.17% | NIH3T3 1.21% | HACAT [2]

CC(C)(Cc1nc(-c2ccc(O)cn2)no1)C(=O)NC1=C(C(=O)O)CCCC1
inactive: CRL-7250 -1.84% | HaCat [1] | KB-3-1 2.15% | NIH3T3 -20.8% | HACAT [2]

C=C1C(=O)OC2C=C(C)CC/C=C(\CO)CC(O)C12 (stereo not given)
inactive: CRL-7250 -3.89% | HaCat [1] | KB-3-1 5.92% | NIH3T3 -2.7% | HACAT [2]

O=[N+]([O-])c1ccc(Oc2ccc3c(c2)CCC(c2ccccc2)O3)nc1 (stereo not given)
inactive: CRL-7250 | HaCat [1] | KB-3-1 -24.2% | NIH3T3 -17% | HACAT [2]

COc1ccc(NC(=O)c2ccc(-c3ccc(-c4nnc(C)o4)cc3C)cc2)cc1N1CCN(C)CC1
inactive: CRL-7250 2.13% | HaCat [1] inactive; activator | KB-3-1 2.03% | NIH3T3 -14.5% | HACAT [2] inactive; activator

O=C(O)c1ccc(S(=O)(=O)N(Cc2ccc(OC(F)(F)F)cc2)c2ncc(C(F)(F)F)cc2Cl)cc1
inactive: CRL-7250 -3.34% | HaCat [1] | KB-3-1 0.52% | NIH3T3 -0.0805% | HACAT [2]

C=C(C(=O)OC)[C@@H]1CC=C2C=CC(=O)[C@H](C)[C@@]2(C)C1
inactive: CRL-7250 4.23% | HaCat [1] | KB-3-1 -5.91% | NIH3T3 | HACAT [2]

Cc1nc(C(=O)N2CCC[C@H]2Cc2nnc(-c3ccccc3)o2)c(-c2ccccc2F)s1
inactive: CRL-7250 | HaCat [1] | KB-3-1 | NIH3T3 4.09% | HACAT [2]

CN(C)N(C)C(=O)[C@@]1(Cc2ccccc2)CCCN(C(=O)[C@@H](Cc2c[nH]c3ccccc23)NC(=O)C(C)(C)N)C1
inactive: CRL-7250 -26.9% | HaCat [1] | KB-3-1 4.19% | NIH3T3 -7.17% | HACAT [2]

COc1ccc(CCN(C)CCCOc2nsc(-c3ccccc3)n2)cc1OC
inactive: CRL-7250 | HaCat [1] | KB-3-1 -3.88% | NIH3T3 | HACAT [2]

CCOC(=O)CCNc1cc(N2CCc3ccccc3CC2)nc(-c2cccnc2)n1
inactive: CRL-7250 | HaCat [1] | KB-3-1 | NIH3T3 | HACAT [2]

O=C(Nc1ccccc1C(=O)Nc1ccc(CCO)cc1)c1ccc([N+](=O)[O-])cc1
inactive: CRL-7250 -0.113% | HaCat [1] | KB-3-1 | NIH3T3 | HACAT [2]

CCCC(=O)C1(c2ccccc2)CCN(C(=O)[C@@H](Cc2ccc(OC)cc2)NC(=O)[C@@H](N)Cc2cncn2C)CC1
inactive: CRL-7250 3.05% | HaCat [1] | KB-3-1 -9.44% | NIH3T3 -0.497% | HACAT [2]

NS(=O)(=O)c1ccc(NC(=O)Nc2ccc(F)cc2)cc1
inactive: CRL-7250 | HaCat [1] | KB-3-1 -12% | NIH3T3 2.88% | HACAT [2]

CC12CCC3C1C(c1c(cc(O)c(C(=O)c4ccccc4)c1O)O2)C3(C)C (stereo not given)
inactive: CRL-7250 3.27% | HaCat [1] | KB-3-1 -20.8% | NIH3T3 -2.16% | HACAT [2]

CC(C)(C)Sc1c(CC(C)(C)C(=O)O)n(Cc2ccc(Cl)cc2)c2ccc(OCc3ccc4ccccc4n3)cc12
inactive: CRL-7250 -0.604% | HaCat [1] | KB-3-1 | NIH3T3 1.54% | HACAT [2]

CCNC(=O)N1CCCN(c2ccc(C(=O)NCCc3ccc(Cl)cc3Cl)cc2NC(=O)c2cccc(Cl)c2)CC1
inactive: CRL-7250 -3.91% | HaCat [1] | KB-3-1 -2.47% | NIH3T3 2.92% | HACAT [2]

O=C(NCCCn1ccnc1)c1cc(-c2ccco2)on1
inactive: CRL-7250 -18.4% | HaCat [1] | KB-3-1 -0.296% | NIH3T3 2.29% | HACAT [2]

C=C1C(=O)O[C@@H]2/C=C(\CO)CC/C=C(\CO)[C@H](OC(C)=O)C(OC(=O)C(C)CC)C12 (stereo not given in full)
inactive: CRL-7250 -5.38% | HaCat [1] | KB-3-1 | NIH3T3 -1.91% | HACAT [2] inactive [at 17.4 µM]

O=C(NCCCN1CCC2(CC1)OCc1ccccc12)[C@H]1CCCN1Cc1ccccc1
inactive: CRL-7250 | HaCat [1] | KB-3-1 -7.1% | NIH3T3 4.93% | HACAT [2]

CC1(C)CC[C@]2(C(=O)O)[C@H](O)C[C@]3(C)C(=CCC4[C@@]5(C)CC[C@H](O[C@@H]6O[C@H](CO[C@@H]7OC[C@H](O)[C@H](O)[C@H]7O[C@@H]7OC[C@H](O)[C@H](O)[C@H]7O)[C@@H](O)[C@H](O)[C@H]6O)C(C)(C)C5CC[C@]43C)[C@@H]2C1 (stereo not given in full)
inactive: CRL-7250 | HaCat [1] | KB-3-1 | NIH3T3 -3.93% | HACAT [2] inactive [at 9.27 µM]

CC(C)(C)c1ccc(C(=O)Nc2cn3cc(-n4ccnc4)ccc3n2)cc1
inactive: CRL-7250 | HaCat [1] | KB-3-1 7.42% | NIH3T3 -1.43% | HACAT [2]

COc1cc(/C=C2\CC[C@H]3COC[C@@H](c4cc(F)c(F)c(F)c4)N3C2=O)ccc1-n1cnc(C)c1
inactive: CRL-7250 3.12% | HaCat [1] | KB-3-1 | NIH3T3 | HACAT [2]

CCc1ccc(-c2nc(CSCC(=O)NCCc3ccccc3)c(C)o2)cc1
inactive: CRL-7250 2.64% | HaCat [1] | KB-3-1 -10.3% | NIH3T3 -12.1% | HACAT [2]

C[C@@H](NC(=O)C(=O)c1c[nH]c2ccc([N+](=O)[O-])cc12)c1ccccc1
inactive: CRL-7250 | HaCat [1] | KB-3-1 -11% | NIH3T3 3.7% | HACAT [2]
